Potency, max response and activity change, positive = activation data for 9 compounds are collected here from PubChem BioAssay (Tox21).

The structures appear in SMILES notation. A number with no mark means an inactive call. Results filed as inconclusive are left out. The source made the active and inactive calls. Unless noted, calls come from the whole dose curve; as a rule, active = well fitted curve in the direction sought with a large enough effect in the repeat runs; inconclusive = weak or mixed curves; inactive = no such curve, though single readings can be large; an effect the other way counts as inactive or inconclusive.

Experiment [1] concerns the target Thyrotropin receptor (Homo sapiens) (UniProt P16473). Description: qHTS assay to identify small molecule agonists of the thyroid stimulating hormone receptor (TSHR) signaling pathway (AID 1224843; calls by dose curve; note: nearly all actives have a fitted effect of over 45% in size). Put shortly: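 Agonist activity read as cAMP rise via d2/cryptate HTRF competition, 1 h room-temperature detection, in HEK293 cells expressing TSHR. Fifteen-point titrations, each run in triplicate, with a 30 min room-temperature incubation beforehand.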
In general terms: In qHTS, concentration-response curves come from the screen itself.

The nature of experiment [2]: qHTS assay to identify small molecule agonists of the hypoxia (HIF-1) signaling pathway - cell viability counter screen (AID 1224844; calls by dose curve; note: nearly all actives have a fitted effect of over 50% in size; note: potency is the fitted concentration of half-maximal effect). The method, boiled down:
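CellTiter-Glo luminescence read-out, 30 min RT, taken in the same wells as the beta-lactamase HRE reporter assay; HRE-bla ME-180 cells, 0.5% dialyzed FBS, 17 hr compound treatment at 37C, 5% CO2.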

Experiment [3] in a line: qHTS assay to identify small molecule agonists of H2AX - cell viability counter screen (AID 1224847; calls by dose curve; note: nearly all actives have a fitted effect of over 30% in size; note: potency is the fitted concentration of half-maximal effect). Put shortly: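 We seed wild-type CHO-K1 cells overnight, treat them for 3 hr at 37C with compounds in 15-concentration series, and quantify remaining viability by CellTiter-Glo luminescence.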
A short description of experiment [4]: qHTS RealTime-Glo MT Cell Viability Assay in HepG2 cells - 24 hour (AID 1224867). Note: nearly all actives have a fitted effect of over 50% in size. Note: potency is the fitted concentration of half-maximal effect. The method, boiled down:
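Real-time, nonlytic viability: 600 HepG2 cells/well mixed with NanoLuc enzyme plus prosubstrate; 5 h settle, compound (DMSO) added by pintool; luminescence monitored over 40 h at 37 C.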

Experiment [5] is described as follows: qHTS RealTime-Glo MT Cell Viability Assay in HEK293 cells - 32 hour (AID 1224868). Note: nearly all actives have a fitted effect of over 50% in size. Note: potency is the fitted concentration of half-maximal effect. Put shortly: (§1)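 Cells + reagent dispensed (600 cells/well, HEK293) → 5 h at 37 C/5% CO2 → 23 nL compound in DMSO pinned → 40 h at 37 C → luminescence read at 0, 8, 16, 24, 32, 40 h.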
The nature of experiment [6]: A CellTox Green Cytotoxicity Assay to monitor cytotoxicity in HEK293 cells - 0 hour (AID 1224869). Note: nearly all actives have a fitted effect of over 50% in size. The method, boiled down:
(§2)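 Read-out: fluorescence of a cell-impermeant cyanine dye staining DNA of dead cells, proportional to cytotoxicity. HEK293, 600 cells/well with reagent, compound (23 nL DMSO) added after 5 h; reads at 0, 8, 16, 24, 32, 40 h.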

Experiment [7] in a line: qHTS RealTime-Glo MT Cell Viability Assay in HepG2 cells - 40 hour (AID 1224870). Note: nearly all actives have a fitted effect of over 50% in size. The method, boiled down: (§3)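 Real-time viability: cells seeded at 600 per well together with NanoLuc and cell-permeant prosubstrate, compounds added after 5 h incubation. Luminescence tracked at 0, 8, 16, 24, 32 and 40 h of exposure.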
Experiment [8] is described as follows: A CellTox Green Cytotoxicity Assay to monitor cytotoxicity in HEK293 cells - 40 hour (AID 1224871). Note: nearly all actives have a fitted effect of over 45% in size. Note: potency is the fitted concentration of half-maximal effect. Put shortly:
as §2

The nature of experiment [9]: qHTS RealTime-Glo MT Cell Viability Assay in HepG2 cells - 8 hour (AID 1224873). Note: nearly all actives have a fitted effect of over 55% in size. Note: potency is the fitted concentration of half-maximal effect. Put shortly:
as §3

The nature of experiment [10]: qHTS RealTime-Glo MT Cell Viability Assay in HEK293 cells - 40 hour (AID 1224874). Note: nearly all actives have a fitted effect of over 50% in size. Note: potency is the fitted concentration of half-maximal effect. The following applies: RealTime-Glo luminescence; max response: stronger effect = lower value. Put shortly:
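Luminescence readout at each listed time point; HEK293, 600 cells/well, RealTime-Glo MT reagent added with cells; compounds pinned (23 nL in DMSO) after 5 h at 37 C; continuous culture at 37 C.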

A short description of experiment [11]: A CellTox Green Cytotoxicity Assay to monitor cytotoxicity in HEK293 cells - 24 hour (AID 1224875). Note: nearly all actives have a fitted effect of over 45% in size. Note: potency is the fitted concentration of half-maximal effect. Put shortly:
as §2

A short description of experiment [12]: A CellTox Green Cytotoxicity Assay to monitor cytotoxicity in HepG2 cells - 16 hour (AID 1224876). Note: nearly all actives have a fitted effect of over 45% in size. Note: potency is the fitted concentration of half-maximal effect. Put shortly: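 HepG2, 600 cells/well premixed w/ CellTox Green; 5 h settle, 37 C/5% CO2; pintool cpd add (DMSO); 37 C, 40 h; fluorescence read at 0, 8, 16, 24, 32, 40 h.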
A short description of experiment [13]: qHTS assay to identify small molecule antagonists of the estrogen related receptor signaling pathway with the pleiotropic PPARgamma coactivator (PGC) from Tox21 10K library - cell viability counter screen (AID 1224840; active = well fitted cell-killing curve with a large enough effect in the repeat runs, not every such curve was filed as active; note: nearly all actives have a fitted effect of over 40% in size). Put shortly: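 Fluorescence read-out of CellTiter-Fluor viability reagent, added after cells had been exposed to compound in DMSO for 17.5 h at 37 C; 30 min development at 37 C/5% CO2. Cells: PGC/ERR line, 2,000/well.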

Experiment [14] is described as follows: qHTS RealTime-Glo MT Cell Viability Assay in HEK293 cells - 16 hour (AID 1224872). Note: nearly all actives have a fitted effect of over 50% in size. Note: potency is the fitted concentration of half-maximal effect. Put shortly:
as §1

A short description of experiment [15]: qHTS assay to identify small molecule agonists of the estrogen related receptor signaling pathway with the pleiotropic PPARgamma coactivator (PGC) from Tox21 10K library (AID 1224842). Note: nearly all actives have a fitted effect of over 15% in size. Note: potency is the fitted concentration of half-maximal effect. Put shortly:
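Luminescence from One-Glo (30 min, room temperature) measured after PGC/ERR cells had 18 h at 37 C with pinned compound (23 nL in DMSO). Cells had been seeded at 2,000 per well and pre-incubated 6 h.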

Experiment [16] is described as follows: qHTS assay to identify small molecule agonists of H2AX (AID 1224845; active = well fitted activation curve with a large enough effect in the signal ratio in the repeat runs, not every such curve was filed as active; the % refers to the signal ratio). Put shortly:
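Phospho-H2AX Ser139 measured by HTRF (ex 320 nm; em 665 and 620 nm) after 24 hr antibody incubation. Compounds, 15 concentrations, 0.76% DMSO, were applied to CHO-K1 cells for 3hr at 37C before lysis.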

Experiment [17] in a line: qHTS assay to identify small molecule antagonists of the estrogen related receptor (ERR) signaling pathway from Tox21 library (AID 1224848). Note: nearly all actives have a fitted effect of over 50% in size. Note: potency is the fitted concentration of half-maximal effect. The method, boiled down:
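Luciferase luminescence (ONE-Glo, 30 min room temperature) was the read-out. Cells of the NTP-supplied ERR line, 2,000 per well, were given 6 h at 37 C before compound addition in DMSO and 18 h exposure at 37 C.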

A short description of experiment [18]: qHTS assay to identify small molecule agonists of the estrogen related receptor (ERR) signaling pathway from Tox21 library (AID 1224849; calls by dose curve; note: nearly all actives have a fitted effect of over 15% in size). The note with it: ERR reporter cell line, ONE-Glo luciferase, 18 h; at 92.4 µM (top of the series) unless noted. The method, boiled down: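 Luminescence readout (ONE-Glo, 30 min RT) after 18 h compound exposure at 37 C of NTP-supplied ERR reporter cells; cells were plated 6 h before compound addition by pin tool.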

A short description of experiment [19]: qHTS assay to identify small molecule agonists of the hypoxia (HIF-1) signaling pathway (AID 1224846; active = well fitted activation curve with a large enough effect in the signal ratio in the repeat runs, not every such curve was filed as active; the % refers to the signal ratio). The method, boiled down: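 Beta-lactamase FRET read-out (CCF4-AM substrate) from ME-180 cells carrying an HRE-driven bla reporter, after 17 hrs compound exposure at 37C/5% CO2. Cells were seeded at 2,000 per well in 0.5% dialyzed FBS medium and preincubated 5 hrs.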
% is set by controls: 0 for no effect and ±100 for the full control effect.

Thyrotropin receptor (Homo sapiens), sequence (P16473 whole entry, looked up): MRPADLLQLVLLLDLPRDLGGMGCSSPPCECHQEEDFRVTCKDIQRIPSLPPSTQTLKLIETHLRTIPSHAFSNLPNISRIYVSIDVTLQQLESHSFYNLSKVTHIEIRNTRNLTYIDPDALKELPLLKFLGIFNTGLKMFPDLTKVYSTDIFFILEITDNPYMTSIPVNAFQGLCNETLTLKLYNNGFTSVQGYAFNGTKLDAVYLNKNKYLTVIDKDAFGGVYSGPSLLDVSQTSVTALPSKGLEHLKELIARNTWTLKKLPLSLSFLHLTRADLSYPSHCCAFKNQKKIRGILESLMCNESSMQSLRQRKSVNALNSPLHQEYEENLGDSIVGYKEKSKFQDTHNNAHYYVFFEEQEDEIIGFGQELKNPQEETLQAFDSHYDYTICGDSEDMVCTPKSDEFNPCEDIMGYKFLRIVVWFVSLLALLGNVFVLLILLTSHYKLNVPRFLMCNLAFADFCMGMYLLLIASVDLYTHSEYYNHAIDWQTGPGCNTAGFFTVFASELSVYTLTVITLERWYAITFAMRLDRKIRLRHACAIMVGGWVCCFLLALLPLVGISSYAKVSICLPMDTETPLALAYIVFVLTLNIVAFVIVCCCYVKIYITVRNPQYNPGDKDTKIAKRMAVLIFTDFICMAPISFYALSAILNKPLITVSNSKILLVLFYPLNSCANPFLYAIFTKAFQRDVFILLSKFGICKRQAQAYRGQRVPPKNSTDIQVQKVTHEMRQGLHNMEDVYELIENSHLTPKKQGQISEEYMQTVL

As to `Cc1c(Cl)c(=O)oc2cc(O)ccc12`, the Potency entry in experiment [1], in experiment [2], in experiment [3], in experiment [4], in [6] and in [7] was “inactive” each time. Further, the Potency result in [8], in experiment [9], in [11] and in experiment [12] was “inactive” throughout. Further, the Potency in experiment [5] and in [10] was 43.6 µM (active) throughout.
In the case of `c1ccc(-c2ccccc2-c2ccccc2)cc1`, the Potency result in experiment [13], in [4], in experiment [5], in experiment [6], in experiment [7] and in experiment [8] was “inactive” in each case. Moreover, the Potency entry in experiment [14], in [9], in experiment [11] and in [12] was “inactive” throughout. In experiment [10], the max response was -10.2%.
As for `CC(=O)Nc1ccc(N=Nc2cc(C)ccc2O)cc1`, the Potency in [15] was 4.33 µM (active). The Potency entry in experiment [2], in experiment [16], in experiment [17], in experiment [4], in experiment [5] and in experiment [6] was “inactive” each time. Further, the Potency entry in experiment [7], in experiment [8], in experiment [14], in [11] and in experiment [12] was “inactive” each time. Also, the activity change, positive = activation in experiment [18] is 169% (active). Besides, the max response in experiment [10] was -19.1%.
Take `Nc1cccnc1N`: the Potency entry in [1], in [2], in experiment [19], in experiment [3], in experiment [4] and in [6] was “inactive” throughout. In addition, the Potency entry in experiment [7], in experiment [8], in experiment [9], in [11] and in experiment [12] was “inactive” each time.
On to `O=C1CCC/C=C\CCCCCCCCCC1`, for which the Potency result in experiment [13], in experiment [3], in experiment [4], in experiment [5], in [6] and in experiment [7] was “inactive” throughout. For the same compound, the Potency result in experiment [14], in experiment [9], in experiment [11] and in experiment [12] was “inactive” each time. For the same compound, in [10], the max response is -5.39%.
Regarding `CN1CCN(CCCN2c3ccccc3Sc3ccc(Cl)cc32)CC1`, the Potency result in experiment [1], in [6] and in [9] was “inactive” each time. The figures for the Potency in experiment [2], in [4] and in experiment [12] were 21.3 µM (active), 21.3 µM (active) and 23.9 µM (active), respectively.
Turning to `NCc1cccc(C2CCN(C(=O)c3ccc(C#Cc4ccccc4F)o3)CC2)c1`, the Potency was 54.9 µM (active) in experiment [2]; 56.6 µM (active) in [3]; 54.9 µM (active) in experiment [4]; 54.9 µM (active) in experiment [8]; 49 µM (active) in experiment [14]; 49 µM (active) in experiment [9]. The Potency in [11] was 49 µM (active); in experiment [12] it was 38.9 µM (active). Further, the Potency entry in experiment [6] is “inactive”.
Consider `O=C(CCCCCCCCc1cccnc1)N1CCC(C=C(c2ccccc2)c2ccccc2)CC1`, for which the Potency entry in experiment [15], in experiment [16], in experiment [6], in experiment [11] and in experiment [12] was “inactive” throughout. Moreover, the Potency in experiment [2] was 13.8 µM (active); in [3] it was 50.5 µM (active); in experiment [17] it was 21.7 µM (active); in [5] it was 21.9 µM (active); in experiment [9] it was 49 µM (active); in [10], 21.9 µM (active). Besides, the activity change, positive = activation in experiment [18] was -69.2%.
With `O=C1OC(O)C(C(Cl)Cl)=C1Cl` (configuration not stated), the Potency result in experiment [1], in experiment [3], in experiment [6], in experiment [9], in experiment [11] and in experiment [12] was “inactive” in each case.
